The source of these data is PubChem BioAssay (EPA / NIEHS).

Active and inactive are the calls of the source. Rule for the calls: active = hit-call score of the fitted dose curve at least 0.9, where 1 is the maximum; inactive = score below 0.9.

Test [1] in a line: APR_HepG2_CellCycleArrest_24hr: Apredica 24-hour HepG2 Assay for Cell Cycle Arrest (AID 2282905).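 Note: cell cycle arrest scored as ratio of 2N to 4N nuclear DNA content.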 The conditions noted are these: imaging, actives raise or lower the signal. Put shortly: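 After 24 h exposure at 0.39–200 uM in 0.5% DMSO, fixed cells received Hoechst 33342 staining. Imaging quantified per-nucleus DNA content; gain or loss fitted against DMSO controls.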
Test [2] is described as follows: APR_HepG2_NuclearSize_24hr: Apredica 24-hour HepG2 Assay for Nuclear Size (AID 2282907). The settings on record: high-content imaging, actives raise or lower the signal. In a few lines: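 Nuclear size from Hoechst 33342-stained, formaldehyde-fixed HepG2 nuclei imaged by high-content microscopy, after 24 h dosing at ten concentrations from 0.39 to 200 uM in 0.5% DMSO; gain or loss relative to DMSO baseline.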

The nature of test [3]: APR_HepG2_CellLoss_24hr: Apredica 24-hour HepG2 Assay for Cell Loss (AID 2282908).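 For AC50: fit in both directions so a hit may be cell loss or gain.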 The settings on record: high-content imaging. Put shortly:
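Nuclei stained with Hoechst 33342 after formaldehyde fixation (3.7%) were imaged at 20x to count cells. Exposure lasted 24 hr, at ten concentrations from 0.39 to 200 uM in duplicate, with 0.5% v/v DMSO. Fit bidirectional, relative to DMSO.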

Test [4] can be described thus: APR_HepG2_MicrotubuleCSK_24hr: Apredica 24-hour HepG2 Assay for Microtubule CSK Stabilty (AID 2282909). The conditions noted are these: HepG2 microtubule cytoskeleton imaging, actives raise or lower the signal. In a few lines: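 Fixed HepG2 cells were stained for alpha-tubulin and imaged after 24 hr exposure to ten concentrations spanning 0.39–200 uM in 0.5% DMSO. Signal change was fitted in both directions relative to DMSO; taxol was the positive control.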

Test [5] in a line: APR_HepG2_MitoticArrest_24hr: Apredica 24-hour HepG2 Assay for Mitotic Arrest (AID 2282910). The conditions noted are these: high-content imaging, actives raise or lower the signal. In a few lines:
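Treatment lasted 24 hr in the human HepG2 line at 0.39–200 uM, solvent held at 0.5% DMSO. Fixed cells were stained with Hoechst 33342 and anti-phospho-histone H3, imaged at 20x, and analysed by gain- or loss-of-signal fitting against DMSO.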

Test [6] can be described thus: APR_HepG2_MitoMembPot_24hr: Apredica 24-hour HepG2 Assay for Mitochondrial Membrane Potential (AID 2282911). The settings on record: imaging, actives raise or lower the signal. Put shortly:
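HepG2 human liver cells were exposed 24 hr to compounds at 0.39–200 uM (final DMSO 0.5% v/v) in duplicate. MitoTracker Red CMXRos (250 nM, 30 min) was loaded before formaldehyde fixation; fluorescence was imaged by ArrayScan HCS and fitted bidirectionally versus DMSO.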

A short description of test [7]: APR_HepG2_MitoMass_24hr: Apredica 24-hour HepG2 Assay for Mitochondrial Mass (AID 2282912). The settings on record: high-content imaging, actives raise or lower the signal. Put shortly: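 Endpoint is MitoTracker Red CMXRos (250 nM, 30 min, pre-fixation) intensity from 20x high-content imaging, nuclei located by Hoechst. Human HepG2 cells received ten concentrations from 0.39 to 200 uM in 0.5% DMSO for 24 hr, duplicate wells. Bidirectional fit relative to DMSO.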

The nature of test [8]: APR_HepG2_CellCycleArrest_72hr: Apredica 72-hour HepG2 Assay for Cell Cycle Arrest (AID 2282914). The conditions noted are these: high-content imaging, actives raise or lower the signal. In a few lines:
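HepG2 cells were exposed to compounds at 0.39–200 uM (0.5% v/v DMSO final, duplicates) for 72 hr, fixed in 3.7% formaldehyde, permeabilized and stained with Hoechst 33342. Nuclear DNA content was quantified by high-content imaging; gain or loss of signal was fitted bidirectionally against DMSO.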

Test [9] is described as follows: APR_HepG2_CellLoss_72hr: Apredica 72-hour HepG2 Assay for Cell Loss (AID 2282915). The conditions noted are these: high-content imaging. Put shortly:
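HepG2 cells were exposed for 72 hr to compounds at 0.39–200 uM (ten concentrations, duplicate) in 0.5% v/v final DMSO. Nuclei were stained with Hoechst 33342 after 3.7% formaldehyde fixation, imaged at 20x, and counted; fits bidirectional versus DMSO.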

Test [10] can be described thus: APR_HepG2_P-H2AX_72hr: Apredica 72-hour HepG2 Assay for H2AX Phosphorylation (AID 2282916).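 Note: phospho-histone H2A.x immunostain intensity per cell marking DNA damage.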 The settings on record: imaging, actives raise or lower the signal. Put shortly:
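Phospho-histone H2A.x immunofluorescence, multiplexed with Hoechst and c-Jun, quantified by high-content imaging. Compounds applied to HepG2 for 72 h across ten concentrations (0.39–200 uM, 0.5% DMSO), in duplicate; DMSO baseline.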

Test [11] is described as follows: APR_HepG2_MitoMembPot_72hr: Apredica 72-hour HepG2 Assay for Mitochondrial Membrane Potential (AID 2282917). The conditions noted are these: imaging, actives raise or lower the signal. Put shortly:
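HepG2 cells exposed 72 h to compounds at 0.39–200 uM (0.5% v/v DMSO, duplicates); MitoTracker Red CMXRos 250 nM loaded 30 min before 3.7% formaldehyde fixation, imaged by HCS fluorescence. Bidirectional fit versus DMSO.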

Test [12] can be described thus: APR_HepG2_MitoticArrest_72hr: Apredica 72-hour HepG2 Assay for Mitotic Arrest (AID 2282918). The settings on record: high-content imaging, actives raise or lower the signal. Put shortly:
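HepG2 cells were exposed for 72 hr to compound at 0.39–200 uM (10 concentrations, duplicate) in 0.5% v/v DMSO, fixed in 3.7% formaldehyde, immunostained for phospho-histone H3 with Hoechst 33342 and imaged by high-content fluorescence; bidirectional fits versus DMSO.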

The nature of test [13]: APR_HepG2_P-H2AX_24hr: Apredica 24-hour HepG2 Assay for H2AX Phosphorylation (AID 2282920). The settings on record: high-content imaging, actives raise or lower the signal. In a few lines:
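HepG2 human liver cells were exposed for 24 hr to compounds at 0.39–200 uM in duplicate, with 0.5% v/v DMSO final. Fixed cells were immunostained for phospho-histone H2A.x plus Hoechst 33342, imaged by HCS fluorescence, and fitted bidirectionally against DMSO.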

The nature of test [14]: APR_HepG2_StressKinase_72hr: Apredica 72-hour HepG2 Assay for Stress Kinase (AID 2282921). The conditions noted are these: HepG2 stress kinase (phospho-c-Jun) imaging, actives raise or lower the signal. Put shortly:
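Stress kinase signal is phospho-c-Jun immunofluorescence (1:500 primary, Cy3 secondary) in fixed, permeabilized human HepG2 cells imaged at 20x. Exposure lasted 72 hr over ten concentrations from 0.39 to 200 uM, 0.5% DMSO, in duplicate. Bidirectional fit versus DMSO.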

Test [15] is described as follows: APR_HepG2_StressKinase_24hr: Apredica 24-hour HepG2 Assay for Stress Kinase (AID 2282922). The settings on record: HepG2 stress kinase (phospho-c-Jun) imaging, actives raise or lower the signal. In a few lines:
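After 24 hr compound treatment (up to 200 uM, final DMSO 0.5% v/v), HepG2 cells are fixed and multiplex-labeled; phospho-c-Jun intensity is captured by high-content fluorescence imaging and analyzed relative to DMSO.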

The nature of test [16]: APR_HepG2_p53Act_72hr: Apredica 72-hour HepG2 Assay for p53 Activation (AID 2282923).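 Note: average cellular p53 protein immunofluorescence intensity in HepG2 cells.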 The conditions noted are these: high-content imaging, actives raise or lower the signal. Put shortly:
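After 72 h with compound (ten points, 0.39 to 200 uM, final DMSO 0.5% v/v), fixed HepG2 cells were labelled with sheep anti-p53 and Hoechst 33342 and imaged; gain or loss versus DMSO scored.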

Test [17] can be described thus: APR_HepG2_MitoMass_72hr: Apredica 72-hour HepG2 Assay for Mitochondrial Mass (AID 2282924).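 Note: MitoTracker Red CMXRos stain intensity per cell imaged as mitochondrial mass.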 The conditions noted are these: high-content imaging, actives raise or lower the signal. In a few lines:
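Steps: treat HepG2 72 hr (0.39–200 uM, duplicate wells); load MitoTracker Red CMXRos, 250 nM, 30 min; fix with 3.7% formaldehyde, permeabilise with 0.5% Triton X-100; capture images, nuclei via Hoechst 33342; fit bidirectionally against DMSO.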

The nature of test [18]: APR_HepG2_NuclearSize_72hr: Apredica 72-hour HepG2 Assay for Nuclear Size (AID 2282925). The conditions noted are these: high-content imaging, actives raise or lower the signal. Put shortly: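 Compounds (0.39–200 uM, final DMSO 0.5%) were applied to HepG2 for 72 hr. Cells were then formaldehyde-fixed, permeabilized and labelled with Hoechst 33342. Nuclear diameter was quantified from six images per well.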

Test [19] can be described thus: APR_HepG2_p53Act_24hr: Apredica 24-hour HepG2 Assay for p53 Activation (AID 2282913).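 Note: p53 protein immunofluorescence averaged per cell in HepG2 with Hoechst nuclei.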 The conditions noted are these: high-content imaging, actives raise or lower the signal. Put shortly: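 HepG2 cells exposed 24 hr to compounds at 0.39–200 uM (10 concentrations, duplicate), final DMSO 0.5% v/v. After formaldehyde fixation and Triton permeabilization, p53 was immunolabeled (sheep anti-p53, Cy5 secondary) with Hoechst 33342 nuclear counterstain, then imaged by high-content fluorescence microscopy.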

Test [20] is described as follows: APR_HepG2_MicrotubuleCSK_72hr: Apredica 72-hour HepG2 Assay for Microtubule CSK Stabilty (AID 2282919). The conditions noted are these: HepG2 microtubule cytoskeleton, high-content imaging, actives raise or lower the signal. Put shortly:
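Ten-point dosing (0.39–200 uM, 0.5% DMSO) of HepG2 for 72 hr, with taxol as the cytoskeletal positive control. The cells were formaldehyde-fixed and then stained with alpha-tubulin/Cy5 and Hoechst. Imaging at 20x used a −2 um Z offset for tubulin.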

For the compound `c1ccc(NNc2ccccc2)cc1`, the outcome in test [1], in test [2], in test [3], in test [4], in [5] and in test [6] was inactive. Besides, the outcome in [7], in test [11], in test [13], in test [14], in test [15] and in test [18] was inactive. The half-maximal activity concentration (AC50) (in general, the midpoint of the concentration-response curve, whichever way the signal moves) was 104 µM (active) in test [8]; 97.9 µM (active) in [9]; 100 µM (active) in [10]; 100 µM (active) in test [12]; 98.9 µM (active) in test [16]; 150 µM (active) in test [17].

Regarding `[Cl-].[Cl-].[Hg+2]`, the call in test [1], in test [8], in test [10], in test [11], in test [14] and in [16] was inactive. The outcome in [17] and in test [18] was inactive. In addition, the half-maximal activity concentration (AC50) was 31.9 µM (active) in test [2]; 31.3 µM (active) in [3]; 28.9 µM (active) in test [4]; 23.7 µM (active) in test [5]; 74.4 µM (active) in test [6]; 28 µM (active) in test [7]. The AC50 in test [9] is 20.3 µM (active); in [12], 17.6 µM (active); in test [13] it was 21.5 µM (active); in test [15], 19.8 µM (active).

Turning to `ClC1=C(Cl)[C@]2(Cl)[C@H]3[C@H]([C@@H]4C=C[C@H]3C4)[C@@]1(Cl)C2(Cl)Cl`, the AC50 is 53.8 µM (active) in test [2]; 46.5 µM (active) in test [3]; 25.4 µM (active) in test [5]; 48.1 µM (active) in test [7]; 49.7 µM (active) in test [19]; 16.2 µM (active) in test [8]. For the same compound, the concentration at half-maximal activity (AC50) was 36.7 µM (active) in [9]; 42.6 µM (active) in [10]; 32.9 µM (active) in [12]; 50.7 µM (active) in test [13]; 53.4 µM (active) in test [14]; 45.3 µM (active) in test [16]. For the same compound, the compound was called inactive in test [4], in test [6], in test [11], in [20], in [15] and in test [17]. The call in [18] was inactive.
